15 molecules from PubChem BioAssay can be followed below.

Activity calls are given as the source filed them.

Test [1] deals with Albumin (Bos taurus) (UniProt P02769). Kind of test: bovine serum albumin binders on microarray, profiling panel, artefact control for SMM control protein annotation, biochemical, small-molecule microarray, Alexa647 label, 635/667 nm fluorescence (AID 1118).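 Further: score merges 667 nm emission intensity and signal-to-noise per printed compound spot.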 Conditions: BSA-A647 binding, fluorescence 635 nm, higher = more signal.
Chain of Albumin (Bos taurus) (P02769 whole entry, looked up): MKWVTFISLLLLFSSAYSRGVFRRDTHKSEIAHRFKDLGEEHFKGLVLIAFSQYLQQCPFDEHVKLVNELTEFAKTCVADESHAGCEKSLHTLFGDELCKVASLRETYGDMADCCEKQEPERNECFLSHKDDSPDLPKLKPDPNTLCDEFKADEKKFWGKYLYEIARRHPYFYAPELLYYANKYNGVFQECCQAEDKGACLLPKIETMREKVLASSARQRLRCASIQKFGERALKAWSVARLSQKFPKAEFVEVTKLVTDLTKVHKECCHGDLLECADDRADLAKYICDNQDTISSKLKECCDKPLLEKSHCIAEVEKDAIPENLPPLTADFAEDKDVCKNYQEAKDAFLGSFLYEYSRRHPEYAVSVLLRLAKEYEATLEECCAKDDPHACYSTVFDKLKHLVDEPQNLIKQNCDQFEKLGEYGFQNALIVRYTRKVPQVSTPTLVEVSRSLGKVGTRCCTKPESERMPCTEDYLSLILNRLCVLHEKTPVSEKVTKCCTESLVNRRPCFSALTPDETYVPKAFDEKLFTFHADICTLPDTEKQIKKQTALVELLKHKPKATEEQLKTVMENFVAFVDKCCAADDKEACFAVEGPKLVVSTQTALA
Test [2] can be described thus: small-molecule microarray binders of probe aXIP, primary screen, biochemical, NeuroSMM set, 635/667 nm fluorescence (AID 1119).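 Further: probe is the protein aXip251-270 applied at 1 µg/mL to compound-printed slides; binding of probe to printed compounds measured as 667 nm fluorescence plus signal to noise.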 Conditions: higher = more signal, called active from +8 up or from −8 down.
The nature of test [3]: small-molecule binders of probe aNOTCH3, primary screen, biochemical, small-molecule microarray, 635/667 nm fluorescence (AID 1120).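 Further: probe is a biotin-tagged antibody raised against NOTCH3 rather than NOTCH3 protein; score merges spot fluorescence near 667 nm with spot signal to noise.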 Conditions: higher = more signal.
Test [4] in a line: small-molecule binders of probe aNOTCH2, primary screen, biochemical, small-molecule microarray, 635/667 nm fluorescence (AID 1121).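 Further: score merges feature fluorescence read at 667 nm with its signal to noise.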 Conditions: higher = more signal.
The target of test [5] is Carbonic anhydrase 2 (Homo sapiens) (UniProt P00918). The experiment in a line: CAII small-molecule binders, profiling panel, biochemical, small-molecule microarray, Alexa647-labelled CAII (AID 1122). Conditions: CAII-A647 binding fluorescence, higher = more signal.
Test [6] can be described thus: COS7 lysate on small-molecule microarray, probe aHis, 635 nm (AID 1123).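 Further: z-score combines 667nm fluorescence intensity with signal-to-noise per printed compound spot.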 Particulars: COS7 cell lysate, fluorescence, higher = more signal.
Test [7] is described as follows: compound binding in COS7 lysate, probe aLAP1, primary screen, cell lysate, small-molecule microarray (AID 1124).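 Further: lysate comes from COS7 cells expressing LAP1 and is applied at 0.3 µg/mL; score merges spot fluorescence near 667 nm with signal-to-noise over triplicate slides.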 Conditions: probe aLAP1, fluorescence, higher = more signal.
In test [8] the test system is Sam68 (KHDRBS1). Kind of test: Sam68 small-molecule binders, primary screen, biochemical, small-molecule microarray, 635 nm fluorescence (AID 1125).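 Further: score merges 667 nm channel intensity with signal to noise over triplicate slides.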 Conditions: small-molecule microarray binding, higher = more signal.
Test [9] concerns Chordin-like protein 2 (CHRDL2). Kind of test: CHRDL2 small-molecule binders, primary screen, biochemical, small-molecule microarray, 635 nm fluorescence (AID 1126).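 Further: printed compound slides probed with Chrdl2 protein at 4 µg/mL for 1 h at 4 C; score merges 667 nm emission intensity with signal to noise over three replicate slides.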 Conditions: small-molecule microarray binding, fluorescence 635 nm; higher = more signal.
For test [10], the target named is Concanavalin-A (Canavalia ensiformis) (UniProt P02866). Kind of test: ConA small-molecule binders, primary screen, artefact control for SMM control protein annotation, biochemical, small-molecule microarray, Alexa647 label, 635 nm (AID 1127).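 Further: z combines 667 nm emission intensity with signal-to-noise across three replicate slides.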 Particulars: ConA-A647 binding fluorescence, higher = more signal.
Chain of Concanavalin-A (Canavalia ensiformis) (P02866 whole entry, looked up): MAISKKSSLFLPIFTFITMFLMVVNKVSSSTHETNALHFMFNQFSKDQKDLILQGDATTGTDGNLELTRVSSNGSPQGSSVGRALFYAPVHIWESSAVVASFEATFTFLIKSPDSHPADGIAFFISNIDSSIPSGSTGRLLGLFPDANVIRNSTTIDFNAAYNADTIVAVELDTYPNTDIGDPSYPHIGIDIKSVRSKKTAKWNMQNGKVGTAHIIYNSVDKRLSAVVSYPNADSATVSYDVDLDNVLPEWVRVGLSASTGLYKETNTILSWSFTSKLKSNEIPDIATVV

With `Cc1ccc(C(C)CC(O)C2C=CC3C(=O)N(C)C(=O)C3N2Nc2ccccc2)o1` (stereo not given), the composite z-score was 0.264 in [1]; 0.318 in test [3]; -0.075 in test [4]; 0.656 in [5]; 0.614 in test [6]; 0.0421 in test [7]. The composite z-score in test [8] was found to be 1.3; in test [9] it was 0.122; in test [10], 0.617. Besides, the composite Z-score in [2] was -0.288 (inactive).

In the case of `C=CCC(OC(C)=O)[C@@H]1[C@@H](N(Cc2ccc(-c3cccc(C(F)(F)F)c3)o2)C(=O)Cc2ccc(F)cc2)c2cc(OCCCO)ccc2N1C(=O)Cc1ccc2ccccc2c1` (stereo not given in full), the composite z-score was -0.0508 in test [1]; -0.182 in test [3]; -0.104 in [4]; -0.25 in [5]; 0.121 in [6]; -0.169 in test [7]. Moreover, the figures for the composite z-score in test [8], in test [9] and in test [10] were -2.04, 0.0229 and -0.492, respectively. Further, the composite Z-score in [2] was -0.186 (inactive).

Consider `O=C1N(CCS(=O)(=O)c2ccccc2)c2ccccc2C[C@]12N=C(c1ccc(OCCCO)cc1)O[C@@H]2c1ccccc1`, for which the composite z-score in test [1] is 0.815; in test [3] it was -0.221; in test [4], -0.0694; in test [5], 0.584; in test [6], 3.22; in [7], 2.17. Also, the values for the composite z-score in [8], in [9] and in [10] were 1.29, 1.25 and 1.05, respectively. In addition, the composite Z-score in test [2] was 1.86 (inactive).

Consider `CN(C)CCCC[C@@H]1NC(=O)[C@@H]2C[C@H](C(=O)NCCCCCN)[C@H](c3cccc(OCCO)c3)N2C1=O`, for which the composite z-score is 0.49 in test [1]; 0.423 in test [3]; -0.14 in test [4]; 0.727 in [5]; 0.482 in test [6]; 1.27 in [7]. For the same molecule, the composite z-score in [8] amounted to 1.33; in test [9], 0.495; in test [10], 1.21. The composite Z-score in [2] was 0.932 (inactive).

For the molecule `C[C@@H]1ON(c2ccc(I)cc2)[C@H](c2cccc(NC(=O)OCC3c4ccccc4-c4ccccc43)c2)[C@H]1C(=O)N1C(=O)OC[C@H]1Cc1ccccc1`, the composite z-score is -0.0188 in [1]; 0.0276 in test [3]; -0.126 in test [4]; 0.456 in test [5]; 0.367 in test [6]; 0.111 in test [7]. For the same molecule, the figures for the composite z-score in [8], in test [9] and in test [10] were 0.668, 0.926 and 1.01, respectively. Also, the composite Z-score in test [2] was -0.222 (inactive).

For the molecule `C[N+](C)(C)CCCCNC(=O)[C@H]1C[C@H]2C(=O)N[C@@H](Cc3ccccc3)C(=O)N2[C@H]1c1cccc(OCCO)c1`, the composite z-score in test [1] is -1.43; in [3] it was 0.0401; in test [4], -0.1; in [5], 0.542; in test [6], 1.71; in [7] it was 1.3. For the same molecule, the composite z-score in test [8] stood at 0.669; in test [9], 1.5; in [10], 1.1. Further, the composite Z-score in test [2] was 0.466 (inactive).

On to `CCC(CC)C(O)C1C=CC2C(=O)N(c3ccccc3)C(=O)C2N1Nc1ccccc1F` (stereo not given), for which the composite z-score in [1] was determined as 0.86; in test [3], 0.188; in test [4], 0.001; in test [5] it was 0.604; in [6], 1.83; in test [7] it was 0.261. Besides, the composite z-score was found to be 0.865 in [8], 0.118 in test [9] and 0.949 in [10]. For the same molecule, the composite Z-score in [2] was 0.204 (inactive).

With `CCOc1cc(C(O)C2C=CC3C(=O)N(c4ccccc4)C(=O)C3N2Nc2ccccc2F)ccc1O` (stereo not given), the composite z-score in test [1] was 0.799; in [3], 0.533; in [4], 0.433; in [5], 0.826; in test [6], 2.75; in test [7], 0.0411. In addition, the values for the composite z-score in test [8], in [9] and in test [10] were 0.339, 0.0988 and 0.666, respectively. For the same molecule, in [2], the composite Z-score was -0.209 (inactive).

Take `COCCOC(=O)N1C(=O)[C@@]2(c3ccccc31)[C@H](c1ccc(O)cc1)N1[C@H](c3ccccc3)[C@H](c3ccccc3)OC(=O)[C@H]1[C@@H]2C(=O)N1CCCCCCC1`: the composite z-score in test [1] was 0.46; in [3], 1.98; in test [4] it was 0.851; in test [5], 0.863; in test [6] it was 3.62; in [7] it was 1.18. In addition, the composite z-score in test [8] worked out at 1.3; in [9], 1.58; in [10] it was 1.14. Also, in test [2], the composite Z-score is 4.53 (inactive).

As for `O=C1c2ccccc2[C@@]2(Cc3ccccc3N(Cc3ccccc3)C2=O)[C@H](c2ccc(CO)cc2)N1Cc1ccccc1Cl`, the composite z-score in [1] was 0.705; in test [3] it was -0.279; in [4], -0.171; in test [5], -0.391; in test [6] it was -0.222; in [7] it was 0.147. Moreover, the composite z-score was -0.633 in test [8], -0.688 in [9] and -0.709 in test [10]. The composite Z-score in test [2] was 0.0507 (inactive).

Consider `O=C1N(Cc2ccccc2)c2ccccc2C[C@@]12COC(c1ccc(OCCCO)cc1)=N2`, for which the composite z-score in test [1] is 0.809; in test [3], 0.251; in test [4] it was -0.0595; in test [5] it was 0.471; in test [6], 2.51; in test [7], 0.756. The composite z-score in [8] was 1.15; in [9], -0.366; in test [10] it was 0.582. Also, the composite Z-score in test [2] was -0.267 (inactive).

Turning to `COc1ccc(C(O)C2C=CC3C(=O)N(C)C(=O)C3N2N(c2ccccc2)c2ccccc2)cc1` (stereo not given), the composite z-score is 0.86 in test [1]; 0.016 in test [3]; -0.0657 in test [4]; 0.728 in [5]; 1.49 in test [6]; 0.0978 in test [7]. Moreover, the composite z-score was 0.731 in test [8], 0.0617 in [9] and 0.632 in test [10]. Moreover, in test [2], the composite Z-score is 0.828 (inactive).

As for `CCCN1C(=O)[C@]2(CCC(=O)OC(C)(C)C)N=C(c3ccc(OCCCO)cc3)O[C@@H]2c2ccccc21`, the composite z-score in test [1] was 0.151; in test [3], -0.0044; in test [4], -0.0732; in test [5], 0.2; in test [6], 1.42; in test [7], 0.651. Moreover, the composite z-score in test [8] stood at 0.8; in test [9] it was 0.405; in [10], 1.03. Besides, the composite Z-score in test [2] is -0.12 (inactive).

Turning to `O=C(NCC(O)CO)C1N=C(c2ccc(OCCCO)cc2)N(c2ccccc2)O1` (stereo not given), the composite z-score in test [1] was -0.138; in [3] it was -0.0996; in test [4] it was 0.162; in test [5], 0.821; in [6], 0.0043; in [7] it was 1.04. Also, the composite z-score in test [8] turned out to be 1; in test [9], 0.157; in test [10] it was 0.53. In addition, in test [2], the composite Z-score was -0.226 (inactive).

In the case of `CC(C)NC(=O)[C@@H]1c2ccccc2C(=O)N(Cc2ccc(OC(F)(F)F)cc2)[C@H]1c1ccc(CO)cc1`, the composite z-score was -0.215 in [1]; 0.503 in test [3]; 0.321 in [4]; 0.268 in test [5]; 1.35 in test [6]; 0.651 in [7]. In addition, the composite z-score in test [8] was found to be 1.3; in [9], 0.215; in [10], 0.882. Moreover, the composite Z-score in test [2] is -0.194 (inactive).
